Reference: PubChem BioAssay
Activity calls are given as the source filed them.

Columns and labels:
Albumin (Bos taurus) = Albumin (Bos taurus) (UniProt P02769); experiment: compounds binding labelled BSA control protein – biochemical, small-molecule microarray, Alexa647 label, 635/667 nm fluorescence, artefact control for SMM control protein annotation, profiling panel (AID 1118); details: BSA-A647 binding, fluorescence 635 nm, higher = more signal;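 note: score merges 667 nm emission intensity and signal-to-noise per printed compound spot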
[1] = probe aXIP binding to arrayed compounds – biochemical, NeuroSMM set, 635/667 nm fluorescence, primary screen (AID 1119); details: small-molecule microarray, higher = more signal, called active from +8 up or from −8 down;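 note: probe is the protein aXip251-270 applied at 1 µg/mL to compound-printed slides; binding of probe to printed compounds measured as 667 nm fluorescence plus signal to noise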
[2] = probe aNOTCH3 binding on compound microarray – biochemical, small-molecule microarray, 635/667 nm fluorescence, primary screen (AID 1120); details: higher = more signal;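 note: probe is a biotin-tagged antibody raised against NOTCH3 rather than NOTCH3 protein; score merges spot fluorescence near 667 nm with spot signal to noise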
[3] = probe aNOTCH2 binding on compound microarray – biochemical, small-molecule microarray, 635/667 nm fluorescence, primary screen (AID 1121); details: higher = more signal;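 note: score merges feature fluorescence read at 667 nm with its signal to noise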
[4] = target: Carbonic anhydrase 2 (Homo sapiens) (UniProt P00918); experiment: compounds binding carbonic anhydrase 2 – biochemical, small-molecule microarray, Alexa647-labelled CAII, profiling panel (AID 1122); details: CAII-A647 binding fluorescence, higher = more signal
[5] = COS7 lysate on small-molecule microarray, probe aHis, 635 nm (AID 1123); details: COS7 cell lysate, fluorescence, higher = more signal;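 note: z-score combines 667nm fluorescence intensity with signal-to-noise per printed compound spot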
[6] = probe aLAP1 signal on lysate-treated microarray – cell lysate, small-molecule microarray, COS7 lysate, primary screen (AID 1124); details: probe aLAP1, fluorescence, higher = more signal;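 note: lysate comes from COS7 cells expressing LAP1 and is applied at 0.3 µg/mL; score merges spot fluorescence near 667 nm with signal-to-noise over triplicate slides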
Sam68 (KHDRBS1) = experiment: compounds binding KHDRBS1 protein – biochemical, small-molecule microarray, 635 nm fluorescence, primary screen (AID 1125); details: higher = more signal;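 note: score merges 667 nm channel intensity with signal to noise over triplicate slides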
[7] = system: Chordin-like protein 2 (CHRDL2); experiment: compounds binding chordin-like 2 – biochemical, small-molecule microarray, 635 nm fluorescence, primary screen (AID 1126); details: fluorescence 635 nm, higher = more signal;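 note: printed compound slides probed with Chrdl2 protein at 4 µg/mL for 1 h at 4 C; score merges 667 nm emission intensity with signal to noise over three replicate slides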
[8] = target: Concanavalin-A (Canavalia ensiformis) (UniProt P02866); experiment: compounds binding concanavalin A lectin – biochemical, small-molecule microarray, Alexa647 label, 635 nm, artefact control for SMM control protein annotation, primary screen (AID 1127); details: ConA-A647 binding fluorescence, higher = more signal;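 note: z combines 667 nm emission intensity with signal-to-noise across three replicate slides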
Sequence of Concanavalin-A (Canavalia ensiformis) (P02866 whole entry, looked up): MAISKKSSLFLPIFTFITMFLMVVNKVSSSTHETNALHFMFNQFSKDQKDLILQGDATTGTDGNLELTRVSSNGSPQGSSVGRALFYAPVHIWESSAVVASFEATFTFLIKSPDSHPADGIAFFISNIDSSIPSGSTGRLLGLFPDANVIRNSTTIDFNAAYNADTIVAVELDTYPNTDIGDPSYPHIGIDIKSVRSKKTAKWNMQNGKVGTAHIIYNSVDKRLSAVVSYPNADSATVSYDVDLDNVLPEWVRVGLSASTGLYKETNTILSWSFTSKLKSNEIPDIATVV

Sequence of Albumin (Bos taurus) (P02769 whole entry, looked up): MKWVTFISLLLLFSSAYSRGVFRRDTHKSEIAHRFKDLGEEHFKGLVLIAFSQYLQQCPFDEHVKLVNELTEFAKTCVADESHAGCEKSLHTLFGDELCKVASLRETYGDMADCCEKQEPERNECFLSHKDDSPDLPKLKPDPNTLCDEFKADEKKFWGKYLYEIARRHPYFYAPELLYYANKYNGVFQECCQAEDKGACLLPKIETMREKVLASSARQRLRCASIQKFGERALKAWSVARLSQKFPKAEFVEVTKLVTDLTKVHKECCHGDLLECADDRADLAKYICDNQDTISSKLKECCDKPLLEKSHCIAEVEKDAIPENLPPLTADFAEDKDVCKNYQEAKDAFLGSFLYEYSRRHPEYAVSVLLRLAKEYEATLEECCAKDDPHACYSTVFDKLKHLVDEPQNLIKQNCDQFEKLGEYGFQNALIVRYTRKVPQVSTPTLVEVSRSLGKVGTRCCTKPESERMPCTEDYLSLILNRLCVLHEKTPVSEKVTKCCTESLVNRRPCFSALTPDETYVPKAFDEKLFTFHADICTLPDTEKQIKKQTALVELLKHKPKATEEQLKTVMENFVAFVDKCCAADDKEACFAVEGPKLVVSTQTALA

Row | Structure (SMILES) | composite z-score (Albumin (Bos taurus)) | composite Z-score [1] | composite z-score [2] | composite z-score [3] | composite z-score [4] | composite z-score [5] | composite z-score [6] | composite z-score (Sam68 (KHDRBS1)) | composite z-score [7] | composite z-score [8]
1 | C[N+](C)(C)CCCCCCNC(=O)[C@@H]1C[C@@H]2C(=O)NCC(=O)N2[C@@H]1c1ccc(O)cc1 | -0.356 | 0.607 (inactive) | 0.0636 | -0.174 | 0.618 | 1.69 | 0.393 | 1.06 | 1.3 | 0.788
2 | CO[C@H]1O[C@H](CO)[C@@H](OC(=O)Nc2ccc(C(F)(F)F)cc2)[C@H](OC(=O)Nc2ccccc2)[C@H]1OC(=O)Nc1ccccc1 | 0.868 | -0.465 (inactive) | 0.248 | 0.0083 | 0.565 | 2.68 | 0.494 | 1.3 | -0.42 | 1.21
3 | CC(C)CNC(=O)[C@@]1(C)c2ccccc2C(=O)N(Cc2ccccc2)[C@H]1c1ccc(CO)cc1 | -0.928 | 3.02 (inactive) | -0.352 | -0.133 | 0.788 | 1.19 | 1.16 | -0.992 | -2.5 | -1.44
4 | CN(C)CCCNC(=O)[C@@]1(Cc2ccccc2I)c2ccccc2C(=O)N(Cc2ccccc2Cl)[C@H]1c1ccc(CO)cc1 | 0.827 | -0.175 (inactive) | 0.175 | 0.2 | 0.522 | 1.44 | 0.507 | -0.035 | -1.09 | 1.09
5 | COC(=O)[C@]1(Cc2ccccc2CN=[N+]=[N-])N=C(c2ccc(OCCCO)cc2)O[C@@H]1c1ccccc1CN=[N+]=[N-] | -0.204 | -0.206 (inactive) | -0.0984 | -0.0079 | 0.651 | 1.75 | 0.838 | 0.877 | 0.31 | 0.951
6 | [N-]=[N+]=Nc1ccccc1[C@@H]1OC(c2ccc(OCCCO)cc2)=N[C@]1(CCS(=O)(=O)c1ccccc1)C(=O)NCc1ccccc1 | 0.976 | 1.08 (inactive) | 0.752 | 0.38 | 0.749 | 2.86 | 0.48 | 1.29 | -0.612 | 1.11
7 | CC(C)N1C(=O)c2ccccc2[C@](C)(C(=O)O)[C@@H]1c1ccc(CO)cc1 | 0.401 | -0.158 (inactive) | -0.103 | 0.16 | 0.326 | 0.119 | 0.755 | -0.769 | -1.49 | -0.0545
8 | COc1cc(C(O)C2C=CC3C(=O)NC(=O)C3N2Nc2ccc(Cl)cc2Cl)cc(OC)c1OC (stereo not given) | 0.254 | -0.762 (inactive) | 0.454 | 0.0956 | 0.752 | 2.99 | 0.115 | 0.79 | -0.0696 | 1.05
9 | CN(C)CCCN1C(=O)[C@@]2(Cc3ccccc31)c1ccccc1C(=O)N(Cc1ccccc1)[C@H]2c1ccc(CO)cc1 | -0.153 | 0.634 (inactive) | -0.109 | -0.181 | -0.0077 | -0.258 | -0.485 | 0.347 | 0.757 | 0.544
10 | C=CCOc1ccc([C@@H]2CC=C(C(=O)OCC)[C@H](c3cccc(Br)c3)N2S(=O)(=O)c2ccc(C)cc2)cc1 | 0.64 | 0.0809 (inactive) | 0.032 | -0.0784 | -0.125 | 0.491 | 0.11 | 0.099 | 0.314 | 0.709
11 | CC(C)(C)OC(=O)CC[C@@]1(C(=O)N2CCCCC2)N=C(c2ccc(OCCCO)cc2)O[C@@H]1c1ccccc1N=[N+]=[N-] | 0.943 | -0.15 (inactive) | 0.4 | 0.127 | 0.775 | 2.94 | 1.58 | 1.29 | 0.142 | 1.17
